Tests used:
[1] = biological target: T1, Inhibitor of nuclear factor kappa-B kinase subunit epsilon (Homo sapiens) (UniProt Q14164); conditions: at 1 µM;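 note: reported values are averaged percent inhibition figures against human IKKε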
T1 sequence (whole entry): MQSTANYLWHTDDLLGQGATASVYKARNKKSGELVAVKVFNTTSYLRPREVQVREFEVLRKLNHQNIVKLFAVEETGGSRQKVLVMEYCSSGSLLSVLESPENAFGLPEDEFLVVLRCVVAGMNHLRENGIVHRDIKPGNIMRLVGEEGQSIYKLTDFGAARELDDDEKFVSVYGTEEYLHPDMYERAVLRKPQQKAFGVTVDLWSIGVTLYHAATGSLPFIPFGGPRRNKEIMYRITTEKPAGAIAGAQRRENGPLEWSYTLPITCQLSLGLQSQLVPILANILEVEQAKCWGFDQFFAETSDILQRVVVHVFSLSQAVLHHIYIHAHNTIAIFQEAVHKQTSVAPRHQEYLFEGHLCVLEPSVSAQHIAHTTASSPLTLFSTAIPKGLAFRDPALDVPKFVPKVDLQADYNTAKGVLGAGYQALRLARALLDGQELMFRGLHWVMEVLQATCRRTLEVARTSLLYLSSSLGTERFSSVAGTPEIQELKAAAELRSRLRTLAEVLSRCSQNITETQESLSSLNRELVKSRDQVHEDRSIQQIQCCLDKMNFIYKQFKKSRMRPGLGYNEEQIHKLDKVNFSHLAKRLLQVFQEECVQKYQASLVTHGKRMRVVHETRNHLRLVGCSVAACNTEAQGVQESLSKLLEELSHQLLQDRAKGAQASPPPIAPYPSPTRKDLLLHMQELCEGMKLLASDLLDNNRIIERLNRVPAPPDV

[2] = biological target: T2, Serine/threonine-protein kinase Nek1 (Homo sapiens) (UniProt Q96PY6); conditions: at 0.1 µM
T2 sequence (whole entry): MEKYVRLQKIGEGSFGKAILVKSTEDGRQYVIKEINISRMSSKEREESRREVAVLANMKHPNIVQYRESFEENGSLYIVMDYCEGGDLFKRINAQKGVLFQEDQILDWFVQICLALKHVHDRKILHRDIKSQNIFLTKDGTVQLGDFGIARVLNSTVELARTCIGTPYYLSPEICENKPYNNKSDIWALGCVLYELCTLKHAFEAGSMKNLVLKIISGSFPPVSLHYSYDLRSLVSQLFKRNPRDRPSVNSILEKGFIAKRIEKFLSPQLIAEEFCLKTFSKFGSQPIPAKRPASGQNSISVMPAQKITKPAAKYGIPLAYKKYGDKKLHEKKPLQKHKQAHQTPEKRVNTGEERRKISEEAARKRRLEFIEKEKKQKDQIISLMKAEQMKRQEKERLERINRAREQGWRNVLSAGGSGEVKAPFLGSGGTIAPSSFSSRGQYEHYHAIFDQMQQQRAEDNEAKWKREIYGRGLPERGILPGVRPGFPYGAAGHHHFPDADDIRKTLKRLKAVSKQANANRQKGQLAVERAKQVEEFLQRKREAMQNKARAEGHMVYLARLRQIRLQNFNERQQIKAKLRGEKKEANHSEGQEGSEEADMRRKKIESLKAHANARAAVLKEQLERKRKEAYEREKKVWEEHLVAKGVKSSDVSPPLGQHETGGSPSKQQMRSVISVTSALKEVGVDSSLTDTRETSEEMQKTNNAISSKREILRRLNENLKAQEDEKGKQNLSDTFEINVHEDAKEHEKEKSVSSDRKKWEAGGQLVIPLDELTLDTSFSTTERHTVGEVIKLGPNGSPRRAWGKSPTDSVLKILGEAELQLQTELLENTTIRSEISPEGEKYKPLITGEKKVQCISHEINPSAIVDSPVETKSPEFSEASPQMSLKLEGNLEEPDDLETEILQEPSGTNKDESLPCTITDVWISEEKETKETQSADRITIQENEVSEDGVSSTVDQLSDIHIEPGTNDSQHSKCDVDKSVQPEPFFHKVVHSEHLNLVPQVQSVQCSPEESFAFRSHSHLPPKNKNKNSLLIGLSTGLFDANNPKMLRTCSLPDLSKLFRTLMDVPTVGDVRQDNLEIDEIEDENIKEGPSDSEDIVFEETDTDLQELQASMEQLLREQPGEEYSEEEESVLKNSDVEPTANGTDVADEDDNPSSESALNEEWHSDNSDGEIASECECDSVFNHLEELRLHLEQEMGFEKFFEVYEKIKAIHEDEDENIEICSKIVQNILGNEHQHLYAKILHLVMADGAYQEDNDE

[3] = biological target: T2, Serine/threonine-protein kinase Nek1 (Homo sapiens); conditions: at 1 µM
[4] = biological target: T3, Serine/threonine-protein kinase Nek2 (Homo sapiens) (UniProt P51955); conditions: at 0.1 µM
T3 sequence (whole entry): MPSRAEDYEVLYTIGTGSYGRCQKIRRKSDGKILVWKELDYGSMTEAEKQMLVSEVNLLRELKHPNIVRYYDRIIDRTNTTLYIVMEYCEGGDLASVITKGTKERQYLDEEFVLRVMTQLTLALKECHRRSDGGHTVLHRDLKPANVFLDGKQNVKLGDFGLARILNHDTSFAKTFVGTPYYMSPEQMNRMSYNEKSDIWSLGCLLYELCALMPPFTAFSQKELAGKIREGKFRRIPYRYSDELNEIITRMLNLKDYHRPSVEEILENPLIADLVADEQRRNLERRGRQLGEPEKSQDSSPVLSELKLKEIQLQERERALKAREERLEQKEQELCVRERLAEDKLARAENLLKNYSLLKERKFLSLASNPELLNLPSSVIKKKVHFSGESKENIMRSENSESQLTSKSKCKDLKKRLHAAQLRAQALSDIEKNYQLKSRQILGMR

[5] = biological target: T3, Serine/threonine-protein kinase Nek2 (Homo sapiens); conditions: at 1 µM
[6] = biological target: Serine/threonine-protein kinase Nek6 (Homo sapiens) (UniProt Q9HC98); conditions: at 0.1 µM
[7] = biological target: Serine/threonine-protein kinase Nek6 (Homo sapiens) (UniProt Q9HC98); conditions: at 1 µM
[8] = biological target: Serine/threonine-protein kinase Nek7 (Homo sapiens) (UniProt Q8TDX7); conditions: at 0.1 µM
[9] = biological target: Serine/threonine-protein kinase Nek7 (Homo sapiens) (UniProt Q8TDX7); conditions: at 1 µM
[10] = biological target: T4, Serine/threonine-protein kinase Nek9 (Homo sapiens) (UniProt Q8TD19); conditions: at 0.1 µM
T4 sequence (whole entry): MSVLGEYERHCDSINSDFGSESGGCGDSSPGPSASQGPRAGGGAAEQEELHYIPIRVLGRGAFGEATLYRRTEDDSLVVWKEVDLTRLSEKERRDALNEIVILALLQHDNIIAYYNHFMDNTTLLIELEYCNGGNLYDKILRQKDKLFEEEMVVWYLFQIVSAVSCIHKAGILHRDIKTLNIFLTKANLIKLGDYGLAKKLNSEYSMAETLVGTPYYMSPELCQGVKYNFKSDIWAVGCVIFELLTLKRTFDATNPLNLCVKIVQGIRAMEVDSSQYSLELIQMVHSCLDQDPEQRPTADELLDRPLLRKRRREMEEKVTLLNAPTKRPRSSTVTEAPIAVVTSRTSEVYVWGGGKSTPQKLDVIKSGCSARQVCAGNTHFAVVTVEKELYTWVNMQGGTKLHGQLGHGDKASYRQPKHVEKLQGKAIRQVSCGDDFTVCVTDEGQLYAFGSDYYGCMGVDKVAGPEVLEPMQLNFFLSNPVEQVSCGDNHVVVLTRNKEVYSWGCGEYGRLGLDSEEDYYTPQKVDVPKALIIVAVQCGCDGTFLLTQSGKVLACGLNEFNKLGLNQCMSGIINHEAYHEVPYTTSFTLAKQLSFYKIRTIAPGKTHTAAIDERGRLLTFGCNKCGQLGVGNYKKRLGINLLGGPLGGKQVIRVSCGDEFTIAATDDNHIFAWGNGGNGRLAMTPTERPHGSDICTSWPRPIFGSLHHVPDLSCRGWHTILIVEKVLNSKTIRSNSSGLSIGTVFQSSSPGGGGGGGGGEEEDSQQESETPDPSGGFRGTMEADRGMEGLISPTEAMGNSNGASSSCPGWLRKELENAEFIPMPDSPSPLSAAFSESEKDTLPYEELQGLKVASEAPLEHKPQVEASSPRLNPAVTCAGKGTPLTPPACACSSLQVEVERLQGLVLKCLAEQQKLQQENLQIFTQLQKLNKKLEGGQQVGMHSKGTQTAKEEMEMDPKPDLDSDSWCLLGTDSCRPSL

[11] = biological target: T4, Serine/threonine-protein kinase Nek9 (Homo sapiens); conditions: at 1 µM
[12] = biological target: Serine/threonine-protein kinase PLK1 (Homo sapiens) (UniProt P53350); conditions: at 0.1 µM
[13] = biological target: Serine/threonine-protein kinase PLK1 (Homo sapiens) (UniProt P53350); conditions: at 1 µM
[14] = biological target: T5, Dual specificity protein kinase TTK (Homo sapiens) (UniProt P33981); conditions: at 0.1 µM
T5 sequence (whole entry): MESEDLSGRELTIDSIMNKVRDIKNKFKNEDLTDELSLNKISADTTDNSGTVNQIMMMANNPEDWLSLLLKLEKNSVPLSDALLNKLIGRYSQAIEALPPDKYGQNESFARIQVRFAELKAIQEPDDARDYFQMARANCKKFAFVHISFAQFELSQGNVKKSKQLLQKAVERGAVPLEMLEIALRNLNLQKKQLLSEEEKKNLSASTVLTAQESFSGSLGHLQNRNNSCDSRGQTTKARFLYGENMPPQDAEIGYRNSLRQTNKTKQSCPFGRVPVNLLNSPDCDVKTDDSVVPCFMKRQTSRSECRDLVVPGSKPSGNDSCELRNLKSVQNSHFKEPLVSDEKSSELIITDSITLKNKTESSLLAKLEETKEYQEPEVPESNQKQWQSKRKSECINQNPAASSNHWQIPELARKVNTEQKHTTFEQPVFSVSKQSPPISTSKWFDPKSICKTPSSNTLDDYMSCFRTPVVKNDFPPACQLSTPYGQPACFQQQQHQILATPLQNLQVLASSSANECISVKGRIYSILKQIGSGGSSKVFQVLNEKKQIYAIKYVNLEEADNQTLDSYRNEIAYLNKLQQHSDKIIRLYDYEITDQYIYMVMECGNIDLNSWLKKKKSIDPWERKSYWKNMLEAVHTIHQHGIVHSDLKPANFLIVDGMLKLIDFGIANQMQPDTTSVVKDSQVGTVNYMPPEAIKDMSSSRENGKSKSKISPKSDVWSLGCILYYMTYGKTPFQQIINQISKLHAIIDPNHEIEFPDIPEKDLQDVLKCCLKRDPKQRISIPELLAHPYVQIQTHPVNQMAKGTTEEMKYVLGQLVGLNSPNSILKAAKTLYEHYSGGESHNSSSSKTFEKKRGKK

[15] = test system: T6, Receptor-type tyrosine-protein kinase FLT3 (Homo sapiens), P36888 [D835Y]; conditions: at 1 µM
T6 sequence (whole entry): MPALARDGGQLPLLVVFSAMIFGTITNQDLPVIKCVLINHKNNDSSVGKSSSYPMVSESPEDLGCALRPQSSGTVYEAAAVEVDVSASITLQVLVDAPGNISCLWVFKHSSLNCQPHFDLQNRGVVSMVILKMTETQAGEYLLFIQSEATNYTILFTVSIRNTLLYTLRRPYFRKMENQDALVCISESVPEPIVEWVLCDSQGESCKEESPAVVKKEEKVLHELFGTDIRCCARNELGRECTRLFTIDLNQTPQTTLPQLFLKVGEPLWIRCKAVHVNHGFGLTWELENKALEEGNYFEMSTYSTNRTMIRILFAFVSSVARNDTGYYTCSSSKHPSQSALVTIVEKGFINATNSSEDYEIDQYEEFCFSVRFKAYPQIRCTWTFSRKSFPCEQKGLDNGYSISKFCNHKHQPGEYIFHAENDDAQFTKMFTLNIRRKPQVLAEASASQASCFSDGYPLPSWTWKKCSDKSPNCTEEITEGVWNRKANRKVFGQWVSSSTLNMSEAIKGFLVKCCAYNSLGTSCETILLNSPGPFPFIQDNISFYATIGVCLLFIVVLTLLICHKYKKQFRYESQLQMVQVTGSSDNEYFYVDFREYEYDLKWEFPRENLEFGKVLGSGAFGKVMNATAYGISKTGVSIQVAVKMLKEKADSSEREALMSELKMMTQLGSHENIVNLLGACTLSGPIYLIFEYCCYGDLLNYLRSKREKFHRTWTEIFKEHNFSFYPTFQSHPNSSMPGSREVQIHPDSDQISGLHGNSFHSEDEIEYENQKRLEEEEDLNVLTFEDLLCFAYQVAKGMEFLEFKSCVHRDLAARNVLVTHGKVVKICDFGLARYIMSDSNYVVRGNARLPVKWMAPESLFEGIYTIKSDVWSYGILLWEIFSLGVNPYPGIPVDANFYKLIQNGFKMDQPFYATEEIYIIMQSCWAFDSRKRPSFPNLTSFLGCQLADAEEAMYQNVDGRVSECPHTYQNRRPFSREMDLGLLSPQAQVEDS

[16] = biological target: Vascular endothelial growth factor receptor 3 (Homo sapiens) (UniProt P35916); conditions: at 0.1 µM
[17] = biological target: Vascular endothelial growth factor receptor 3 (Homo sapiens) (UniProt P35916); conditions: at 1 µM
[18] = biological target: Macrophage colony-stimulating factor 1 receptor (Homo sapiens) (UniProt P07333); conditions: at 0.1 µM
[19] = biological target: Macrophage colony-stimulating factor 1 receptor (Homo sapiens) (UniProt P07333); conditions: at 1 µM
[20] = biological target: Tyrosine-protein kinase Fyn (Homo sapiens) (UniProt P06241); conditions: at 0.1 µM
Sequence of Tyrosine-protein kinase Fyn (Homo sapiens) (P06241 2-537 limits assumed): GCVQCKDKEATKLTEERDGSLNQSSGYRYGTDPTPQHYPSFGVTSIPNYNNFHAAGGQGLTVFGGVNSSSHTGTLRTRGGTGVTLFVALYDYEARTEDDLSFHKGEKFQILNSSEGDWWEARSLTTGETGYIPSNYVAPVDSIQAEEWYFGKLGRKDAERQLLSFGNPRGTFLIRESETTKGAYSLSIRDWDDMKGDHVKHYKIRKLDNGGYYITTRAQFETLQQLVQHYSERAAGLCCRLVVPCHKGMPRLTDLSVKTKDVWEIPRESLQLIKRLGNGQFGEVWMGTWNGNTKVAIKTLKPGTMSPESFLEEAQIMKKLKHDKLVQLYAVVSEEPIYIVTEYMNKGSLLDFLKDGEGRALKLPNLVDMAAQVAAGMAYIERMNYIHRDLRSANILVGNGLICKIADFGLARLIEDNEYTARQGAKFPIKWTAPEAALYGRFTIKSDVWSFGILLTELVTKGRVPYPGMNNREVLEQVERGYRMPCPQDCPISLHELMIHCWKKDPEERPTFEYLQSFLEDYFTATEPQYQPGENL

Sequence of Serine/threonine-protein kinase PLK1 (Homo sapiens) (P53350 whole entry): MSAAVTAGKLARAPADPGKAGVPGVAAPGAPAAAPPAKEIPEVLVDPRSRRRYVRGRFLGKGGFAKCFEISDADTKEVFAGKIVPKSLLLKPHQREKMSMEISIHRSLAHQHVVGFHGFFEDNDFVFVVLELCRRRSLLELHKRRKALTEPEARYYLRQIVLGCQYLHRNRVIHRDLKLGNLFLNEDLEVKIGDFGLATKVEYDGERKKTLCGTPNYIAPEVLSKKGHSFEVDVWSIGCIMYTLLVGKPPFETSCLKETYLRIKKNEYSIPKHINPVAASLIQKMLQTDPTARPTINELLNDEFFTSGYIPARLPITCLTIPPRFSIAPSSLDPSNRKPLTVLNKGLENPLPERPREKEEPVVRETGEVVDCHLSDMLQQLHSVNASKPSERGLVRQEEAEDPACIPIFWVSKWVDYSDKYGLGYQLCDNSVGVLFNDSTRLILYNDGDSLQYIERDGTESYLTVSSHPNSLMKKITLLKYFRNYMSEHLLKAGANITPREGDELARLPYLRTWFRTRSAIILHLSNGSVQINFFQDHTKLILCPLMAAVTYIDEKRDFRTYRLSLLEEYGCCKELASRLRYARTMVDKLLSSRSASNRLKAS
Sequence of Macrophage colony-stimulating factor 1 receptor (Homo sapiens) (P07333 whole entry): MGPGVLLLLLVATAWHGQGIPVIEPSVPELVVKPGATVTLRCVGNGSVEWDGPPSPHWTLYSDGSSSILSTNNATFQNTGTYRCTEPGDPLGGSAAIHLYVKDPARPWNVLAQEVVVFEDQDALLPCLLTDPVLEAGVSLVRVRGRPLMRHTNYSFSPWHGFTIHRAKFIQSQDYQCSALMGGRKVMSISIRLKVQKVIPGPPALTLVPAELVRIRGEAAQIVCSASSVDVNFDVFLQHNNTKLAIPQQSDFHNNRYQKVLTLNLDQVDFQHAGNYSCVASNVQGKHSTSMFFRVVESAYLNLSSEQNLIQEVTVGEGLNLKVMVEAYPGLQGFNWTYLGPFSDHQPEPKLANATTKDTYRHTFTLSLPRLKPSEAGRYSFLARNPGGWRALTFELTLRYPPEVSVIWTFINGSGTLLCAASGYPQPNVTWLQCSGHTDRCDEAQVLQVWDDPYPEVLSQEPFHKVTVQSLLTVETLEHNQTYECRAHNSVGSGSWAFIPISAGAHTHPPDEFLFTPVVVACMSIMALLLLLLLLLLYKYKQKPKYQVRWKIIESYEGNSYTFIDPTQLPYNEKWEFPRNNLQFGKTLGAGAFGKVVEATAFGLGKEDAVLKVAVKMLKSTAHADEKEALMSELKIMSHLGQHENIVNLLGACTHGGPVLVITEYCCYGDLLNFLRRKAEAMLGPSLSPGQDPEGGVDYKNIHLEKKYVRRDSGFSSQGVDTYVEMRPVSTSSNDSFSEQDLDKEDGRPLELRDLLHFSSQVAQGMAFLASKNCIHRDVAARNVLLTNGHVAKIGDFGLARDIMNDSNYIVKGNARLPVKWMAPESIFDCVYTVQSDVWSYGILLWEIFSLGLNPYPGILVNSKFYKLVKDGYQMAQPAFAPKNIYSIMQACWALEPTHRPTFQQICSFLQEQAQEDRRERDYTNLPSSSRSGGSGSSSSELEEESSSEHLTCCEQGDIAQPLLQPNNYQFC
Sequence of Serine/threonine-protein kinase Nek6 (Homo sapiens) (Q9HC98 whole entry): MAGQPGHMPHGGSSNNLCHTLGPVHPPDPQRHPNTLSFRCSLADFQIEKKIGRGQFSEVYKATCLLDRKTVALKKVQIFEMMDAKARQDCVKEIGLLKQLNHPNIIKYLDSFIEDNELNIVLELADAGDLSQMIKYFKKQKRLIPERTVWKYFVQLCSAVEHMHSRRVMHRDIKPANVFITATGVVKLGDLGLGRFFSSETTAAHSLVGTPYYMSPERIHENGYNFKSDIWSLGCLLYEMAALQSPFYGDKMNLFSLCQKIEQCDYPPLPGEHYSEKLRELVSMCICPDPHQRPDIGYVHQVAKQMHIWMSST
Sequence of Serine/threonine-protein kinase Nek7 (Homo sapiens) (Q8TDX7 whole entry, looked up): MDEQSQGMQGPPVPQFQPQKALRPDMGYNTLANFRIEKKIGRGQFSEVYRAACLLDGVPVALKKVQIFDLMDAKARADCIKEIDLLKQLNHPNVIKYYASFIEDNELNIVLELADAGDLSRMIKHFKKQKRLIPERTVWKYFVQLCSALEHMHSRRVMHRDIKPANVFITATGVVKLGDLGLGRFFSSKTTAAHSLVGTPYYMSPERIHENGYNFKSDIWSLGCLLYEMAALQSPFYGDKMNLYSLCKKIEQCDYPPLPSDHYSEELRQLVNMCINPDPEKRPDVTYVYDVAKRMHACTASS
Sequence of Vascular endothelial growth factor receptor 3 (Homo sapiens) (P35916 whole entry): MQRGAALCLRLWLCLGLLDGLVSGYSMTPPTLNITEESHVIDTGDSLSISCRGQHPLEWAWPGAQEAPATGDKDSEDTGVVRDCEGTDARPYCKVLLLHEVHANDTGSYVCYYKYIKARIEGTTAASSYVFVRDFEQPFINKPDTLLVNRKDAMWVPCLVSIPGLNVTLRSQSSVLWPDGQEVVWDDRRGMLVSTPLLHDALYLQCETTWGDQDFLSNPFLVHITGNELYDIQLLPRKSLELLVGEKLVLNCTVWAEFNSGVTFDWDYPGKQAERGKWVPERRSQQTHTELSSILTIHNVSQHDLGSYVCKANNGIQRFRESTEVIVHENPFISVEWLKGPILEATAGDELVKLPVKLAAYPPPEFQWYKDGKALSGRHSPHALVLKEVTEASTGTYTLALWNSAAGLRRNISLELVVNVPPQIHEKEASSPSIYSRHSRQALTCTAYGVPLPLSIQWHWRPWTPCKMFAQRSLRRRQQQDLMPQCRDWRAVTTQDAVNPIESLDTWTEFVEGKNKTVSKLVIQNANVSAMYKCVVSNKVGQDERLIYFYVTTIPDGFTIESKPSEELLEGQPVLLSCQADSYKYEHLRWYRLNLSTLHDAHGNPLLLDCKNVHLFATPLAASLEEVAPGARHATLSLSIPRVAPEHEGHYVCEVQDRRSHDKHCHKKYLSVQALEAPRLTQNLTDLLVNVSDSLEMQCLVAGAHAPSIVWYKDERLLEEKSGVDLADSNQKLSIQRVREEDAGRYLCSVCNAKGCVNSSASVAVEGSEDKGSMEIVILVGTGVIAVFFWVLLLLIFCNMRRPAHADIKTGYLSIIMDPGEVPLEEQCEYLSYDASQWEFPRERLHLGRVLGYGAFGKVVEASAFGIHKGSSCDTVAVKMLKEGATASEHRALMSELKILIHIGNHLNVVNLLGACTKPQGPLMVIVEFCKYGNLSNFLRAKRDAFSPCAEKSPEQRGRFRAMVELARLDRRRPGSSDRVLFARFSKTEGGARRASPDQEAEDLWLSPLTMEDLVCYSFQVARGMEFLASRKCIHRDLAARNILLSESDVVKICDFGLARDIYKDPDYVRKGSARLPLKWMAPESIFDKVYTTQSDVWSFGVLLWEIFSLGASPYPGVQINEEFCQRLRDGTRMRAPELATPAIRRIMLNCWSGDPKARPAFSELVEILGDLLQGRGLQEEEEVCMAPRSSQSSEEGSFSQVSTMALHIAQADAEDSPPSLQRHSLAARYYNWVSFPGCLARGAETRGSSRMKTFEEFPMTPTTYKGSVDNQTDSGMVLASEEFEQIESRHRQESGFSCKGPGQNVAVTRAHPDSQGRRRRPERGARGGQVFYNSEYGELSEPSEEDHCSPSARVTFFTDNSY

Row | Structure (SMILES) | inhibition [1] [%] | inhibition [2] [%] | inhibition [3] [%] | inhibition [4] [%] | inhibition [5] [%] | inhibition [6] [%] | inhibition [7] [%] | inhibition [8] [%] | inhibition [9] [%] | inhibition [10] [%] | inhibition [11] [%] | inhibition [12] [%] | inhibition [13] [%] | inhibition [14] [%] | inhibition [15] [%] | inhibition [16] [%] | inhibition [17] [%] | inhibition [18] [%] | inhibition [19] [%] | inhibition [20] [%]
1 | Fc1ccc(-c2ncn(C3CCNCC3)c2-c2ccnc(Oc3ccc(F)c(F)c3)n2)cc1 | 4.67 | 2.19 | 0.52 | 5.55 | 4.23 | 0.84 | 2.1 | 3.19 | 6.72 | 6.39 | 6.01 | 3.45 | 2.6 | 10.3 | -6.12 | -4.95 | -7.54 | 1.11 | 7.56 | -4.18
2 | NC(=O)c1cc(-c2ccc(F)cc2)cc(-c2ccncc2)c1N | 3.16 | 1.62 | 1.03 | 4.7 | 3.75 | 4.68 | 6.66 | 6.78 | 4.73 | 7.94 | 19.1 | 5.25 | 2.93 | 11.9 | -3.97 | -0.28 | 0.18 | 2.97 | 15.4 | 0.07
3 | CN(c1ccc(NC(=O)Nc2c(Cl)cccc2Cl)cc1)c1ccnc(Nc2cccc(CS(C)(=O)=O)c2)n1 | 8.6 | 1.38 | 1.93 | 0.12 | 1.07 | 0.64 | 1.86 | 1.01 | 1.59 | -4.22 | -6.03 | 0.57 | 0.37 | 3.9 | 28.8 | 23 | 41.7 | 92.1 | 96.2 | 2.74

Source: ChEMBL document CHEMBL1961873, “Compounds: GSK PKIS; Assays: Nanosyn kinase panel” (2012)
